Laboratory results as given in the supplement of paper PMC10849652.
The full data set covers some 7,900 targets. This sample favours those with a hit. About 0.6% of all pairs of compound and target were hits. A number with no mark means an inactive call.

Key:
Assay in all cases: log2 fold change, soluble protein after heating vs DMSO (PISA); higher = thermal stabilisation; K562 cells, 10 uM, 30 min; active = over 0.2 and 3.5 SD of the protein, either way, in both replicates (recomputed)
[1] = compound: NC(=O)Nc1cc(-c2cccc(F)c2)sc1C(=O)N[C@H]1CCCNC1
In short: (§1)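 Aliquots of K562 cells (2×10^6 cells/mL) treated with 10 μM compound for 30 min were heated for 3 min over 48°C-58°C. After pooling and extraction in PBS with 0.5% NP-40 at 4°C, soluble protein from a 21,000xg, 90 min spin was quantified by TMTpro 16plex LC-MS/MS with channel sums equalised. Thermal stability is expressed against control samples, from duplicates, as a log2 fold change.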

[2] = compound: NC(=O)c1cnc(N[C@@H]2CCCC[C@@H]2N)nc1Nc1cccc(-n2nccn2)c1
In short: as §1

[3] = compound: NC1(c2ccc(-c3nc4ccn5c(=O)[nH]nc5c4cc3-c3ccccc3)cc2)CCC1
In short: as §1

[4] = compound: NCC(=O)Nc1ccc(-n2nc(C(F)(F)F)cc2-c2ccc3c(ccc4ccccc43)c2)cc1
In short: as §1

entinostat = compound: Nc1ccccc1NC(=O)c1ccc(CNC(=O)OCc2cccnc2)cc1 [entinostat]
In short: as §1

vorinostat = compound: O=C(CCCCCCC(=O)Nc1ccccc1)NO [vorinostat]
In short: as §1

citarinostat = compound: O=C(CCCCCCNC(=O)c1cnc(N(c2ccccc2)c2ccccc2Cl)nc1)NO [citarinostat]
In short: as §1

silmitasertib = compound: O=C(O)c1ccc2c(c1)nc(Nc1cccc(Cl)c1)c1ccncc12 [silmitasertib]
In short: as §1

[5] = compound: O=C1NC(=O)C(c2cnc3ccccn23)=C1c1cn2c3c(cc(F)cc13)CN(C(=O)N1CCCCC1)CC2
In short: as §1

[6] = compound: c1cc(OCCN2CCCCC2)cc(-c2n[nH]c3ccc(-c4nnc[nH]4)cc23)c1
In short: as §1

UniProt Q5M775, sequence (Q5M775 whole entry, looked up): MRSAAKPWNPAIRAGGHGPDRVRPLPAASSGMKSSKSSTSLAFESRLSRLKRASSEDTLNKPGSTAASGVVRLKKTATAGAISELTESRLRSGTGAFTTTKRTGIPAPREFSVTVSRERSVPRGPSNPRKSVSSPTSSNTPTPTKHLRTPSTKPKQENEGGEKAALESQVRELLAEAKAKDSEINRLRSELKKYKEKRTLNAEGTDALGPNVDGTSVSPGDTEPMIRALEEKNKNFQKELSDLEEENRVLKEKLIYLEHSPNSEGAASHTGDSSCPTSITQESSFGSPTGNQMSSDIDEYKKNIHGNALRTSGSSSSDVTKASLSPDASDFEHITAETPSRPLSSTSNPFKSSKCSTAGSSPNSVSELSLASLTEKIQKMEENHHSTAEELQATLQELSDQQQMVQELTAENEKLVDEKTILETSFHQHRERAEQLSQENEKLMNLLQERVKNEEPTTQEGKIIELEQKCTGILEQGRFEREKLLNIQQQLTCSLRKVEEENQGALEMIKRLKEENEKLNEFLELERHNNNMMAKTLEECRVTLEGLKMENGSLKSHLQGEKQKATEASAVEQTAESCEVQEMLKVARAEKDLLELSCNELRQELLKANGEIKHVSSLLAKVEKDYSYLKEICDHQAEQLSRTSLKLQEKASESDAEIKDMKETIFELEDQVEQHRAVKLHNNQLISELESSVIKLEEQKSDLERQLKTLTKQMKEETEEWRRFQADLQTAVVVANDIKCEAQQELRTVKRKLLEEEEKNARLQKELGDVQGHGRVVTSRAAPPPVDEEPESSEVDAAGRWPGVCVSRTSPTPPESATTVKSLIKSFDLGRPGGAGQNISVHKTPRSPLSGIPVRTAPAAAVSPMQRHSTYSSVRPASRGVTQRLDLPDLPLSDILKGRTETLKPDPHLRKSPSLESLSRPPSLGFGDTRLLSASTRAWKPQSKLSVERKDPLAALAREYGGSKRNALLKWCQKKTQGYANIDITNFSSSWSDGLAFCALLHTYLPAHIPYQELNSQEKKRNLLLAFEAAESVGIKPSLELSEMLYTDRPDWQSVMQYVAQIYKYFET
UniProt Q13242, sequence (Q13242 whole entry, looked up): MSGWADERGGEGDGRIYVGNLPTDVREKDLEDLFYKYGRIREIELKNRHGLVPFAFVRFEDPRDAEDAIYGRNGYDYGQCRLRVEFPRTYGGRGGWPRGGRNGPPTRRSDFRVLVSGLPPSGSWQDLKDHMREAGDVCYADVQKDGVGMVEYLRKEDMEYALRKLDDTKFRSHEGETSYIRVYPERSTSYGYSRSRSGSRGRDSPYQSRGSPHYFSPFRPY
UniProt Q07157, sequence (Q07157 whole entry, looked up): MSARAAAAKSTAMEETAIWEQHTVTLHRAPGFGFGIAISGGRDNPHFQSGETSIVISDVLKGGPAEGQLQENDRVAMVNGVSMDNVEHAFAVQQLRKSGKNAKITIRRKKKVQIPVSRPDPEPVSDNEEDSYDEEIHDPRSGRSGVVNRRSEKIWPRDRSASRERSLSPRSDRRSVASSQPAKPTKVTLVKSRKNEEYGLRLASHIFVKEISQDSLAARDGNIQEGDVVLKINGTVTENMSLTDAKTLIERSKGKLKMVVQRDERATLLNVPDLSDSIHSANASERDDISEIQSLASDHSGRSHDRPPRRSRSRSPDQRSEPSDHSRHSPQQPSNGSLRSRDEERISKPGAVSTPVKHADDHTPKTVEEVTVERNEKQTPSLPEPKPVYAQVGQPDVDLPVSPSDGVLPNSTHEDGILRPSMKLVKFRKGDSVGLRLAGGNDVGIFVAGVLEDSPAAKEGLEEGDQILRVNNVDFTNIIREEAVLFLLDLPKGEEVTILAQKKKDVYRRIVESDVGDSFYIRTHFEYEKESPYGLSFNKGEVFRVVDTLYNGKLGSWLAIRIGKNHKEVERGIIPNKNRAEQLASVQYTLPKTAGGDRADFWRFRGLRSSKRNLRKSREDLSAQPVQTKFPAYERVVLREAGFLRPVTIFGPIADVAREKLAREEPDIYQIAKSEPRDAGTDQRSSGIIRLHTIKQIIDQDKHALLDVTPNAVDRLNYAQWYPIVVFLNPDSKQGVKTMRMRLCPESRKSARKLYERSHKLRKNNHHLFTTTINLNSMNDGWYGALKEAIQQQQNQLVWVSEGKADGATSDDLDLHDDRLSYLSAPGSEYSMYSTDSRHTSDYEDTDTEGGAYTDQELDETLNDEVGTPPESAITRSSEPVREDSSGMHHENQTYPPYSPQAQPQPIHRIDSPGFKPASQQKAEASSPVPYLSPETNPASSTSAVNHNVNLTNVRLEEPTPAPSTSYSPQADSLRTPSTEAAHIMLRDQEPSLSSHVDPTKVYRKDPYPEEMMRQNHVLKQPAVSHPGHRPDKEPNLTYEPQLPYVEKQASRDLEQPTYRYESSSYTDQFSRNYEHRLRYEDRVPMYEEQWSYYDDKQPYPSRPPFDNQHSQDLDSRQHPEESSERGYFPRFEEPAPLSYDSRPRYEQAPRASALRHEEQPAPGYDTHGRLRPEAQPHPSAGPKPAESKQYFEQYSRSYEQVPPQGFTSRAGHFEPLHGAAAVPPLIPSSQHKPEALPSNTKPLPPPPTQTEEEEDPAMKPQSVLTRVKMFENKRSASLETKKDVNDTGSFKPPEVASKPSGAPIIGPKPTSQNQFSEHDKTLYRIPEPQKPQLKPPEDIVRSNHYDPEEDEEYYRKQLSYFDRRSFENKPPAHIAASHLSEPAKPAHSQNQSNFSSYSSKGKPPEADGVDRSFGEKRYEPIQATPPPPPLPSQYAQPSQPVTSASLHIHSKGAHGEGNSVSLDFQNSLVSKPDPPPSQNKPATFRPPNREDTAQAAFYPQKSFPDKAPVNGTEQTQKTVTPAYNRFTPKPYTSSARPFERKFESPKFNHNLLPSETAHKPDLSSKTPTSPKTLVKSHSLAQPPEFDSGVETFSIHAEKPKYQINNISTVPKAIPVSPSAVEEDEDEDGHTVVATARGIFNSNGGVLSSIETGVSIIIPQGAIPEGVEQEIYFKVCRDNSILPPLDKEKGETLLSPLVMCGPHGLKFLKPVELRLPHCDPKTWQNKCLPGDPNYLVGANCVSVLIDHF
UniProt P51532, sequence (P51532 whole entry, looked up): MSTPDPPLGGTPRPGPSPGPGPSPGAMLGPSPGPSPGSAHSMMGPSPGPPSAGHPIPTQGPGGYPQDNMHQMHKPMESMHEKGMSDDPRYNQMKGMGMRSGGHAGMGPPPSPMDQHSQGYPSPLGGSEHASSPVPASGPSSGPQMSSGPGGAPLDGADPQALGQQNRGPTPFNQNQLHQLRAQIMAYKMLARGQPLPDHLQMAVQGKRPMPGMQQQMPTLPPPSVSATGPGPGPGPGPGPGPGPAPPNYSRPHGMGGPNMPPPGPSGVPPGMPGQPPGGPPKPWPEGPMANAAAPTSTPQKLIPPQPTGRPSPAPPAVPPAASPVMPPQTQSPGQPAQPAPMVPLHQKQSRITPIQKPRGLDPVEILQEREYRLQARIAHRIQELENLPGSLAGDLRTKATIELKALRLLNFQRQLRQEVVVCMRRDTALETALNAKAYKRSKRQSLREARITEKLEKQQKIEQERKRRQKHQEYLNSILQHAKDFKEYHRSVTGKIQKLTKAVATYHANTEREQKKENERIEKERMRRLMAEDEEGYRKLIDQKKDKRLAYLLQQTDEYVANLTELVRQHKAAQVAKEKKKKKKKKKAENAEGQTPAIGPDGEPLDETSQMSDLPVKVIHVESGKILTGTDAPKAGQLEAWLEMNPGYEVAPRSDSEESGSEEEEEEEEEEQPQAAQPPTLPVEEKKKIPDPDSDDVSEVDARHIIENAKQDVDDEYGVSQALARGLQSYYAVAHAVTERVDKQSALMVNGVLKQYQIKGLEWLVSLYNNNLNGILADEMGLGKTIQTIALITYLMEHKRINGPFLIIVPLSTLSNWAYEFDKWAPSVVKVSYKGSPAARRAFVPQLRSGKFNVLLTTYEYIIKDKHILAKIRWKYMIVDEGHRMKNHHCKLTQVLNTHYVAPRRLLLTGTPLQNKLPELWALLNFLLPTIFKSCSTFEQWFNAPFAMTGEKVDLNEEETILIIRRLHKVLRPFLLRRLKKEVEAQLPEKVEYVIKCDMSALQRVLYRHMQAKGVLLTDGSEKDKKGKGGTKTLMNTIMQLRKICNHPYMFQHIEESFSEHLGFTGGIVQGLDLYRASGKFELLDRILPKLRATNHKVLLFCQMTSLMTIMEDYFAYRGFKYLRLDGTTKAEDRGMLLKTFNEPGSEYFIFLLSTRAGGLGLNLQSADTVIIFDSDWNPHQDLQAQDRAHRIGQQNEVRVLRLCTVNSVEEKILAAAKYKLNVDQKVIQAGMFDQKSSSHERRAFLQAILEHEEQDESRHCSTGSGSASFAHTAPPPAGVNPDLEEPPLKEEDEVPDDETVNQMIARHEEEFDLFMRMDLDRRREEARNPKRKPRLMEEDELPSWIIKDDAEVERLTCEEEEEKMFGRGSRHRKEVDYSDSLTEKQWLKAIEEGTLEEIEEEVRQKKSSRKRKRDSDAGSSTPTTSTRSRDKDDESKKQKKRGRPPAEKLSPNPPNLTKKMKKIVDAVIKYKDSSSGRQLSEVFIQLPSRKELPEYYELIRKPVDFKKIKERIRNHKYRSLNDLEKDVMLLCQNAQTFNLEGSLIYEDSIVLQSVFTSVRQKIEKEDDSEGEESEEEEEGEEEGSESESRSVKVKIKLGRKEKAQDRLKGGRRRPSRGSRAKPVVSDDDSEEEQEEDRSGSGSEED
UniProt Q9Y5W9, sequence (Q9Y5W9 whole entry, looked up): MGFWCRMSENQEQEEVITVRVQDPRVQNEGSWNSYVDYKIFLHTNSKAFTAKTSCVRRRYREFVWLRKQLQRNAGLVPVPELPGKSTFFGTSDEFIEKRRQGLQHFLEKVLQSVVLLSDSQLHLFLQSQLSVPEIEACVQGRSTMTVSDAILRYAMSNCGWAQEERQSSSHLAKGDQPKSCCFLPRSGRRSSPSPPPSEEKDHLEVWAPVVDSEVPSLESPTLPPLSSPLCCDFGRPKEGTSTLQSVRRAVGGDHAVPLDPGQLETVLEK
UniProt Q9BYN0, sequence (Q9BYN0 whole entry, looked up): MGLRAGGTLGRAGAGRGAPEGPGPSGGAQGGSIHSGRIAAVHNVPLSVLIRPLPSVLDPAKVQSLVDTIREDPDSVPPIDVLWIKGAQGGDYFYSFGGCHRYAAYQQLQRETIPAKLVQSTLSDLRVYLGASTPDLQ

Row | Target | log2 fold change [1] | log2 fold change [2] | log2 fold change [3] | log2 fold change [4] | log2 fold change (entinostat) | log2 fold change (vorinostat) | log2 fold change (citarinostat) | log2 fold change (silmitasertib) | log2 fold change [5] | log2 fold change [6]
1 | SYNE1 (UniProt Q8NF91) | -0.006 | -0.031 | -0.008 | 0.04 | -0.027 | 0.114 | 0.106 | -0.03 | -0.244 | 0.006
2 | SNX11 (UniProt Q9Y5W9) | -0.052 | -0.277 | -0.378 (active) | -0.052 | 0.097 | 0 | 0.233 | 0.025 | -0.023 | -0.072
3 | STOM (UniProt P27105) | -0.104 | -0.043 | -0.069 | -0.019 | -0.003 | 0.025 | 0.007 | 0.067 | 0.042 | -0.091
4 | TM9SF2 (UniProt Q99805) | 0.026 | 0.006 | -0.138 | -0.022 | -0.006 | 0.006 | -0.003 | 0.002 | -0.057 | -0.062
5 | TFAM (UniProt Q00059) | -0.079 | -0.006 | 0.085 | 0.011 | -0.035 | 0.005 | -0.151 | 0.011 | 0.06 | -0.115
6 | SPINDOC (UniProt Q9BUA3) | 0.09 | 0.003 | 0.014 | -0.061 | -0.188 | -0.014 | -0.106 | -0.061 | -0.102 | 0.053
7 | ST6GAL1 (UniProt P15907) | -0.101 | 0.089 | -0.079 | -0.004 | -0.106 | -0.045 | 0.025 | 0.024 | 0.017 | -0.064
8 | SSR3 isoform 2 (UniProt Q9UNL2) | -0.056 | 0.18 | -0.056 | 0.369 (active) | -0.04 | 0 | 0.068 | 0 | -0.028 | -0.114
9 | TJP1 (UniProt Q07157) | -0.043 | -0.067 | 0.033 | -0.071 | 0.044 | 0.049 | 0.041 | -0.158 | -0.056 | -0.092
10 | SMCHD1 (UniProt A6NHR9) | -0.085 | -0.352 | 0.159 | -0.423 | 0.08 | 0.19 | 0.085 | 0.095 | 0.206 | -0.176
11 | TECR (UniProt Q9NZ01) | 0 | -0.071 | -0.087 | -0.048 | 0.042 | 0.064 | 0.07 | 0.025 | -0.07 | -0.056
12 | SMARCE1 (UniProt Q969G3) | 0.05 | 0.096 | 0.218 | 0.707 | 0.076 | 0.088 | 0 | 0.211 | -0.008 | -0.016
13 | SNX12 isoform 1 (UniProt Q9UMY4) | -0.022 | -0.225 (active) | -0.22 (active) | 0.019 | 0.046 | 0.035 | 0.102 | 0.06 | -0.081 | -0.066
14 | SPECC1 (UniProt Q5M775) | -0.126 | -0.053 | -0.124 | -0.132 | -0.007 | 0 | -0.213 | 0.08 | -0.06 | -0.091
15 | SURF2 (UniProt Q15527) | 0.019 | 0.076 | 0.033 | 0.088 | -0.012 | -0.009 | 0.06 | 0.079 | -0.004 | -0.018
16 | SPG21 (UniProt Q9NZD8) | 0.072 | 0.305 (active) | -0.054 | 0.123 | 0.004 | 0.013 | -0.001 | -0.013 | -0.104 | 0.007
17 | TM9SF4 (UniProt Q92544) | 0.024 | 0.064 | -0.061 | 0.032 | -0.01 | 0.146 | 0.044 | 0.03 | -0.011 | -0.057
18 | STXBP2 isoform 3 (UniProt Q15833) | -0.084 | -0.066 | -0.12 | -0.051 | 0.035 | 0.105 | 0.046 | 0.112 | 0.141 | 0.036
19 | SMAP (UniProt O00193) | 0.007 | -0.021 | 0.12 | 0.013 | 0.016 | -0.047 | -0.029 | -0.033 | 0.006 | 0.02
20 | STAT5B (UniProt P51692) | -0.027 | -0.022 | -0.207 | -0.129 | 0.282 | 0.18 | 0.15 | 0.043 | 0.045 | 0.024
21 | SRSF9 (UniProt Q13242) | 0.079 | 0.17 | 0.398 | 0.171 | -0.072 | 0.029 | -0.114 | 0.195 | 0.245 | -0.237
22 | SNRNP40 (UniProt Q96DI7) | 0.017 | -0.017 | 0.065 | -0.011 | -0.067 | -0.018 | -0.008 | 0.058 | 0.04 | -0.121
23 | TGFBI (UniProt Q15582) | -0.037 | -0.136 | -0.116 | -0.116 | 0.056 | 0.309 | -0.056 | 0.114 | -0.01 | 0.202
24 | SMARCA4 (UniProt P51532) | -0.144 | -0.056 | 0.048 | -0.201 | 0.012 | 0.038 | 0.102 | -0.017 | -0.067 | -0.115
25 | SLC38A7 (UniProt Q9NVC3) | -0.017 | 0.002 | -0.299 | 0.197 | -0.066 | 0.11 | 0.085 | 0.022 | -0.107 | -0.004
26 | TIMM10 (UniProt P62072) | -0.004 | 0.042 | -0.027 | -0.077 | 0.058 | -0.048 | -0.012 | 0.009 | -0.04 | -0.043
27 | STAT6 (UniProt P42226) | -0.07 | -0.065 | -0.041 | -0.268 | 0.044 | 0.108 | 0.061 | 0.041 | -0.047 | 0.03
28 | SLC4A2 (UniProt P04920) | -0.048 | -0.055 | -0.204 (active) | -0.123 | 0.028 | 0.023 | -0.072 | 0.019 | 0.016 | -0.084
29 | SRXN1 (UniProt Q9BYN0) | -0.013 | -0.364 | -0.024 | -0.021 | -0.053 | -0.24 | -0.039 | -0.059 | -0.111 | 0.09
